For some of these results: Potency and affinity values are given separately.

What all share (parameters): scale not given: direction of the effect not stated beside the values
Experiment [1] deals with Protein translocase subunit SecA (Escherichia coli (strain K12)) (UniProt P10408). Nature of the experiment: Assay to Identify E. coli SecA ATPase Inhibitors. Format: functional. To be noted: 30 µM.
Experiment [2] addresses T1, Ubiquitin-activating enzyme e1, putative (Leishmania donovani (strain BPK282A1)) (UniProt E9BSI1).
T1 sequence (whole entry): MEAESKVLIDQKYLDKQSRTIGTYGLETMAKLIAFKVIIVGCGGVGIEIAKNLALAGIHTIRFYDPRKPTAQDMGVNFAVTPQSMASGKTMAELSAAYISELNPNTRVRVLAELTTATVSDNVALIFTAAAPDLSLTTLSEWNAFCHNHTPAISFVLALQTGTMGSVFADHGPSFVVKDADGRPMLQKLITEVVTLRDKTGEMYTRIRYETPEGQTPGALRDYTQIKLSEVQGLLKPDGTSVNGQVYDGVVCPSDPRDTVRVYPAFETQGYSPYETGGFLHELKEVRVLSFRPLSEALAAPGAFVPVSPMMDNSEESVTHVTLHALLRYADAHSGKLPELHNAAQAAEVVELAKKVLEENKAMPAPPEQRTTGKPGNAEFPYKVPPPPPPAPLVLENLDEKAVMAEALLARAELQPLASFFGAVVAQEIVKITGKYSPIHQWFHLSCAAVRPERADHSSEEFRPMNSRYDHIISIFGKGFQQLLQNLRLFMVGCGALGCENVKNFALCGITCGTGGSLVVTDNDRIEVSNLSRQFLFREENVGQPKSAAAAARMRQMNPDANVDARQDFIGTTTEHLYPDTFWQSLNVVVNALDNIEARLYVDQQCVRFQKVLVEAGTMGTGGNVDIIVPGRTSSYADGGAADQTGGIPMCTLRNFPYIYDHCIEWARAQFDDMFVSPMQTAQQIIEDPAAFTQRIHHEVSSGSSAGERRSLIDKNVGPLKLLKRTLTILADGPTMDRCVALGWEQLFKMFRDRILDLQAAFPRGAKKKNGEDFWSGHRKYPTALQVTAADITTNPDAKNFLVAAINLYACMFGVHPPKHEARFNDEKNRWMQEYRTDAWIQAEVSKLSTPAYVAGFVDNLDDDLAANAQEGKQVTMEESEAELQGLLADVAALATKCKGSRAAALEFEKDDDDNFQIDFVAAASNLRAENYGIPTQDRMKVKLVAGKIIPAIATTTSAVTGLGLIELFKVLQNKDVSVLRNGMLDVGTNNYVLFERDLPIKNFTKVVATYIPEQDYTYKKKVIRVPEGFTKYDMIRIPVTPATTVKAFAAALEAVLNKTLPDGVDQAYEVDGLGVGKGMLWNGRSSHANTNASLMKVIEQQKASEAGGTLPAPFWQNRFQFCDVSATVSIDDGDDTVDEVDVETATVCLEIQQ
The experiment can be described thus: Leishmania donovani Ubiquitin Activating Enzyme (LdE1). The experiment is classed as functional. The note with it: 30 µM.

Experiment [3] concerns the target AMP-activated protein kinase, AMPK (Homo sapiens) (UniProt P54646+O43741+P54619+Q9UGJ0+Q9Y478+Q13131+Q9UGI9). Nature of the experiment: AMP-dependent Kinase enzyme assay. An in vitro enzyme assay that detects ADP turnover that is directly proportional to AMPK activity. This uses naive AMPK that is activated during the assay with MK-8722. The experiment is classed as functional. The note with it: 30 µM.

Experiment [4] deals with Sialic acid-binding Ig-like lectin 9 (Homo sapiens) (UniProt Q9Y336). The experiment can be described thus: Hs-Siglec9 ALPHAscreen SOP 20170721. To be noted: 10 µM.
In another experiment the test system is Trypanosoma cruzi. Nature of the experiment: Trypanosoma cruzi phosphomannomutase and mannose-1-phosphate guanylyltransferase assay. The experiment is classed as functional. To be noted: 10 µM.
Experiment [5] has as its target T2, Arginase-2, mitochondrial (Homo sapiens) (UniProt P78540).
T2 sequence (whole entry): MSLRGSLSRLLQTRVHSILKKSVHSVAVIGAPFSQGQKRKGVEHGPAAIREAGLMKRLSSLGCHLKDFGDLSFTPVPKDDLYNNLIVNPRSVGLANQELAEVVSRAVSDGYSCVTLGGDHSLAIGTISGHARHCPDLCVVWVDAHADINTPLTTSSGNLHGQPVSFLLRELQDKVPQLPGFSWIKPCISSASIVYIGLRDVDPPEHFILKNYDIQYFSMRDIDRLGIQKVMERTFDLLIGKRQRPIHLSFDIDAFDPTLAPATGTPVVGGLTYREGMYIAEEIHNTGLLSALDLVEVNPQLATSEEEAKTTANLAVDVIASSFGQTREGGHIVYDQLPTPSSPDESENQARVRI
Nature of the experiment: in vitro enzyme assay to detect the production of urea directly proportional to the activity of Arginase II. Further: in the data most compounds retested in dose-response had high values. The experiment is classed as functional. To be noted: 33.3 µM.

Experiment [6] addresses T3, Proteasome subunit beta (Trypanosoma cruzi) (UniProt O96673).
T3 sequence (whole entry): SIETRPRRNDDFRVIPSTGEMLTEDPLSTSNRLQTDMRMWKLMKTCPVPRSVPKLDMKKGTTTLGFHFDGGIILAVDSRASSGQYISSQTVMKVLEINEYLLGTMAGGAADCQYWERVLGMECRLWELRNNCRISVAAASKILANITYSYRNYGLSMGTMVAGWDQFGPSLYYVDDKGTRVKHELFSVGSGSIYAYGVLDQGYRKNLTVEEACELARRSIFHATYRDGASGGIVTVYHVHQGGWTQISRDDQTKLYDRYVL
Nature of the experiment: Trypanosoma cruzi proteasome chymotrypsin-like activity (TcProtChymo) assay. Further: in the data most compounds retested in dose-response had high values. The experiment is classed as functional. The note with it: 9.37 µM.

For a further experiment, the species on record is Homo sapiens. Nature of the experiment: To identify inhibition of the IFN signalling (Jak-Stat) pathway via expression of an eGFP reporter gene under the control of an IFN-stimulated response element (ISRE) containing MxA promoter. The experiment is classed as functional. To be noted: 30 µM. A general note: In a reporter assay the amount or activity of a reporter protein is the signal.

Experiment [7] deals with T4, Tyrosyl-tRNA synthetase, putative (Trypanosoma cruzi (strain CL Brener)) (UniProt Q4DSP6).
T4 sequence (whole entry): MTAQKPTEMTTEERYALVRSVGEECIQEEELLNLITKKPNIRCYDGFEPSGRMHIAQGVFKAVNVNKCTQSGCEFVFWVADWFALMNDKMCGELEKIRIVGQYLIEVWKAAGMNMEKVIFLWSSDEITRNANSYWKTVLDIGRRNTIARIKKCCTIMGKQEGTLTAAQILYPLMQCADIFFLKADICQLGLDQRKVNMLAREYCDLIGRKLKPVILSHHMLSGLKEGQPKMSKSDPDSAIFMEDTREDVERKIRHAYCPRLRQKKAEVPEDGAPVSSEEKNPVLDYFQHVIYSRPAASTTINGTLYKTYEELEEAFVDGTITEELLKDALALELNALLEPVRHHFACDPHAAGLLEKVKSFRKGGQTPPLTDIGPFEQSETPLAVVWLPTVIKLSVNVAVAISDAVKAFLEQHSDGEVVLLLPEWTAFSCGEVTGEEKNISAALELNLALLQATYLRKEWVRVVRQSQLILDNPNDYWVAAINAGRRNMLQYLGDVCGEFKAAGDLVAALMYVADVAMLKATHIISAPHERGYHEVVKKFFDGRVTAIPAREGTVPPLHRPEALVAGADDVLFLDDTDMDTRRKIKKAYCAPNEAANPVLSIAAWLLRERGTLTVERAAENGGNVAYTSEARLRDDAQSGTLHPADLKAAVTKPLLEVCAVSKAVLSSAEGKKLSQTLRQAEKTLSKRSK
The experiment can be described thus: Trypanosoma cruzi tyrosyl tRNA synthetase (TcYRS) _High Tyrosine SOP. Further: in the data most compounds retested in dose-response had high values. To be noted: 30 µM. Format: functional.

In experiment [8] the target is T4, Tyrosyl-tRNA synthetase, putative (Trypanosoma cruzi (strain CL Brener)). The experiment can be described thus: Trypanosoma cruzi tyrosyl tRNA synthetase (TcYRS) SOP. Format: functional. The note with it: 30 µM.
For experiment [9], the target named is Chromo domain-containing protein 1 (Saccharomyces cerevisiae (strain ATCC 204508 / S288c) (Baker's yeast)) (UniProt P32657). Nature of the experiment: ScCHD-1 Enzyme Inhibition Assay. Further: in the data most compounds retested in dose-response had high values. The experiment is classed as functional. To be noted: 30 µM.
Chromo domain-containing protein 1 (Saccharomyces cerevisiae (strain ATCC 204508 / S288c) (Baker's yeast)), sequence (P32657 whole entry, the tested form may be a part): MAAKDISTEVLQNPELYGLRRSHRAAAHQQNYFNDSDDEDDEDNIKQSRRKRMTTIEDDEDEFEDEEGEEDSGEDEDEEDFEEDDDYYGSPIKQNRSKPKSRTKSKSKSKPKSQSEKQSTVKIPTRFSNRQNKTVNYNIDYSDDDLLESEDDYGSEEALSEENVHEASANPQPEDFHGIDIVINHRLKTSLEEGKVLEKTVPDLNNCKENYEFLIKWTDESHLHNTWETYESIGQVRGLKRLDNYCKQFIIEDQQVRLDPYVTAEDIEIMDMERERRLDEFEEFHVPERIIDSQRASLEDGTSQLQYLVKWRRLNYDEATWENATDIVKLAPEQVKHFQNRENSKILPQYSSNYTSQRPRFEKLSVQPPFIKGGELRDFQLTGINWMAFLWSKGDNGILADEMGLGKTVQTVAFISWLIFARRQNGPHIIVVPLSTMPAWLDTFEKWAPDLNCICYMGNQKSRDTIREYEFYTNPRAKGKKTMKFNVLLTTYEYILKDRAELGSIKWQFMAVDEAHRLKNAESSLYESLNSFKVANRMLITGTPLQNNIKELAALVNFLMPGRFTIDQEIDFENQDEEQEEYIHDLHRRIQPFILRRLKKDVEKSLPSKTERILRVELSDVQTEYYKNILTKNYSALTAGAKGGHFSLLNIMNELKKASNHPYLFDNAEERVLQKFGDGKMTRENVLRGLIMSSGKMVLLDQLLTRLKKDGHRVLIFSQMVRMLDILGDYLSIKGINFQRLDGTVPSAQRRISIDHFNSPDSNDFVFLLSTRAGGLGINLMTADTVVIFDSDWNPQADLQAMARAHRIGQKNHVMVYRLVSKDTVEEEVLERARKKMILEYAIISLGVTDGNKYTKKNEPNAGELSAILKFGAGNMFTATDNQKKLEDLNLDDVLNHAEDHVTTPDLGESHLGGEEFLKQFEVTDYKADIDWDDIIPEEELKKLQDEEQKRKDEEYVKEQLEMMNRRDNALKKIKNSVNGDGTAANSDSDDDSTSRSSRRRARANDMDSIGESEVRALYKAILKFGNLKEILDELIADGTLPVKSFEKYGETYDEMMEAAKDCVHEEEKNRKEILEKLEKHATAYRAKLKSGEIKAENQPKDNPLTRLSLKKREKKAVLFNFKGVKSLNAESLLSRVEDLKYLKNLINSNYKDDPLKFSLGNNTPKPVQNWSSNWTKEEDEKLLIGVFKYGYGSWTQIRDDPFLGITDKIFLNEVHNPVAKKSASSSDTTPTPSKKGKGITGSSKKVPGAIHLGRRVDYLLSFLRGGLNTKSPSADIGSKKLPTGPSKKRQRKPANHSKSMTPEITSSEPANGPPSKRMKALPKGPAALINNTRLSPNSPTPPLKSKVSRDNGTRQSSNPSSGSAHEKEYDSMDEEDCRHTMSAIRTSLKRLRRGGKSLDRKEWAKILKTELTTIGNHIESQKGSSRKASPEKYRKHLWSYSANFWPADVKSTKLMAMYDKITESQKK

Sialic acid-binding Ig-like lectin 9 (Homo sapiens), sequence (Q9Y336 whole entry): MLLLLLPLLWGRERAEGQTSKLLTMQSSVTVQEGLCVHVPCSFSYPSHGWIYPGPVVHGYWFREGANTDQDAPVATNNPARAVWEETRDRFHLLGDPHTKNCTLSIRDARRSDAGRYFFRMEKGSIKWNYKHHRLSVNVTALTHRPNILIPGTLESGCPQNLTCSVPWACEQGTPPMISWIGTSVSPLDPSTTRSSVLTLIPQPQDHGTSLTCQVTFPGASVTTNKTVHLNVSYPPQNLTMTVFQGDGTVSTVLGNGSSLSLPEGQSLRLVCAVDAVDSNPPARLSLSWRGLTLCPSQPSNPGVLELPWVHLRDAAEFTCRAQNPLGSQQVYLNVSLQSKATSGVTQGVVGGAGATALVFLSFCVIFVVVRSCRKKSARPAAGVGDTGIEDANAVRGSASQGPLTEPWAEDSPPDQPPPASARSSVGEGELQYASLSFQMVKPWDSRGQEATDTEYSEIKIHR
Protein translocase subunit SecA (Escherichia coli (strain K12)), sequence (P10408 whole entry): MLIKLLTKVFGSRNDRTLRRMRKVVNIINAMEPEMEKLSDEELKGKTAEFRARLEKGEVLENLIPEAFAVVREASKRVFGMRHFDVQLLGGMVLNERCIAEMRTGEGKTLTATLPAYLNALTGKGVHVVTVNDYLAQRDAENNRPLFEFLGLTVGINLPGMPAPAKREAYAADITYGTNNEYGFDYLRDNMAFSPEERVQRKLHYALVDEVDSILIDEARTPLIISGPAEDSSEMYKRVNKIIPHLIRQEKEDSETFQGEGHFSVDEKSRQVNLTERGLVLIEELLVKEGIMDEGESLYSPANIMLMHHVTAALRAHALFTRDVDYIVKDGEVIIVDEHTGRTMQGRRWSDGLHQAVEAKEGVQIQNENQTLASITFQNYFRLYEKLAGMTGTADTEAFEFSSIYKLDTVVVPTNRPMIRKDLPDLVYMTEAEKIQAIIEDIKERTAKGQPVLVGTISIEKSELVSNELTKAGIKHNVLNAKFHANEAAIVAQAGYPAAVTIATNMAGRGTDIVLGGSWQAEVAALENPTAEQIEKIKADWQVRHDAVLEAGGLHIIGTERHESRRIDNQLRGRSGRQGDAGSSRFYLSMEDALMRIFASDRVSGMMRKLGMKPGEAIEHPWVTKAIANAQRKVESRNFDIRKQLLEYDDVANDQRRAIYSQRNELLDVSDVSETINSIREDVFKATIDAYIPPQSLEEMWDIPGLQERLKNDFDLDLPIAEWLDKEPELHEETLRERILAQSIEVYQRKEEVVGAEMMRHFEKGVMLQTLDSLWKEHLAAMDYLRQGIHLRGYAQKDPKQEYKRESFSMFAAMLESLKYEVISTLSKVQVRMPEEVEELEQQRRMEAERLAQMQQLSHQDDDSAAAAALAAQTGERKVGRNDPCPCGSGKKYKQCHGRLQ

With `Cc1nc(CN(C)C2CCN(Cc3sc(C)nc3C)C2)no1` (stereo not drawn), the Percent Effect in experiment [1] was -3.5%; in experiment [2] it was 7.89%; in experiment [3], -14.6%; in experiment [4], 4.01%; with Trypanosoma cruzi, 7.38%; in experiment [5], 0%. Besides, the Percent Effect in experiment [6] is 20.6%; in the experiment filed under Homo sapiens it was 2.16%; in experiment [7] it was 4.43%; in experiment [8] it was 11.1%; in experiment [9], -3.08%.
In the case of `CCSCCC(=O)Nc1ncn(CC(=O)NCc2ccccc2)n1`, the Percent Effect in experiment [1] is -4.92%; in [2] it was 16%; in experiment [3], -4.62%; in experiment [4], 16.7%; in the experiment on Trypanosoma cruzi, 8.86%; in [5], 3.65%. The Percent Effect in [6] was 25.1%; in the experiment listed under Homo sapiens it was 5.59%; in experiment [7] it was 12.6%; in [8], 28.4%; in experiment [9], -2.42%.
Turning to `CCN1CCN(Cc2coc(-c3cccc(F)c3)n2)CC1`, the Percent Effect is -2.72% in [1]; 18.2% in experiment [2]; -12.3% in experiment [3]; -3.56% in experiment [4]; 5.06% in the experiment on Trypanosoma cruzi; -0.356% in [5]. Further, the Percent Effect in experiment [6] was 16.6%; in the experiment listed under Homo sapiens, -3.8%; in experiment [7] it was 9.71%; in experiment [8], 12.2%; in [9] it was -12%.
On to `c1cnn(Cc2cn3c(n2)CN(Cc2nccs2)CC3)c1`, for which the Percent Effect is -2.43% in [1]; -36.4% in [2]; -0.581% in [3]; -1.53% in [4]; 5.23% with Trypanosoma cruzi; 5.81% in [5]. Moreover, the Percent Effect in experiment [6] is 12.2%; in the experiment filed under Homo sapiens, 4.15%; in experiment [7], 9.52%; in experiment [8], 26.9%; in experiment [9], -6.74%.
In the case of `Cc1ccc(=O)n(CC2(O)CCN(Cc3ccsc3)CC2)n1`, the Percent Effect in experiment [1] was 1.03%; in [2], 1.35%; in experiment [3], 9.78%; in experiment [4], -1.02%; in the experiment on Trypanosoma cruzi, -4.74%; in [5] it was 3.02%. In addition, the Percent Effect in experiment [6] is 12.9%; in the experiment listed under Homo sapiens, 2.32%; in experiment [7] it was 7.53%; in experiment [8], 9.09%; in [9], -6.08%.
As to `CCOc1ccc(CN(C)C(=O)NC(C)c2nncn2C)cc1` (stereo not drawn), the Percent Effect in [1] is 1.14%; in experiment [2], 15.3%; in experiment [3], -8.94%; in experiment [4], 7%; in the experiment on Trypanosoma cruzi, 0.0972%; in experiment [5], 4.42%. The Percent Effect is 18.4% in [6]; 11.4% in the experiment filed under Homo sapiens; 7.37% in experiment [7]; 5.13% in experiment [8]; -0.989% in experiment [9].
For `COCCCNC(=O)CN(C)C(=O)c1cc(C)ccc1N(C)C(C)C`, the Percent Effect was -2.35% in experiment [1]; 10.8% in experiment [2]; -5.29% in experiment [3]; 6.07% in [4]; 0.65% with Trypanosoma cruzi; -3.88% in [5]. The Percent Effect was 0% in experiment [6]; 5.31% in the experiment listed under Homo sapiens; 1.98% in [7]; 13.4% in experiment [8]; -2.86% in [9].
For the molecule `O=C(CCO)N1CCOC2(CCCN(C(=O)c3ccco3)C2)C1` (stereo not drawn), the Percent Effect was 2.21% in experiment [1]; -5.2% in experiment [2]; 0.24% in experiment [3]; 19.9% in experiment [4]; 4.82% in the experiment on Trypanosoma cruzi; 4.14% in experiment [5]. For the same molecule, the Percent Effect in [6] is 11.3%; in the experiment filed under Homo sapiens, -33.1%; in experiment [7], -12.9%; in experiment [8], -13.6%; in experiment [9], 0.942%.
